Bioassay records (PubChem BioAssay)
Rows were chosen to be rich in hits. Some 2.1% of all compounds tested hit in one or more screens of this group.
aSyn yeast inh: inhibitors of alpha-synuclein toxicity in yeast; 370,000 compounds, 0.14% hits; AID 652106; Potency, µM (top dose mostly 46.1 µM), without a hit: at the highest dose growth rescue (activation), hits mostly activators; Yeast expressing alpha-synuclein, growth rescue, BacTiter-Glo, 24 h; note: % of control where 0% means no effect; nearly all actives have a fitted effect of over 65% in size
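Readout is rescue of growth in alpha-synuclein-expressing yeast, so inhibitors of toxicity appear as activators. Growth after 24 hr at 30 deg C in galactose medium is quantified by luminescence.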
PTAP TSG101 blk: blocks PTAP/TSG101 interaction to inhibit HIV-1 budding | Q99816 | Fluorescence polarization, FITC-PTAP peptide / Tsg101 binding | Potency, µM (series often up to 115 µM), without a hit: at the highest dose activity change, negative = inhibition, actives largely listed as inhibitors | 340,000 tested, under 10 active; active = well fitted inhibition curve with a large enough effect in the main read-out, with a control signal flat, not every such curve was filed as active; inconclusive = small, poorly fitted or top-dose-only effect, or effect the other way, or a change in a side signal; inactive = no such curve, though single readings can be large or run the other way; note: % of control where 0% means no effect
Target sequence (Q99816 whole entry, looked up): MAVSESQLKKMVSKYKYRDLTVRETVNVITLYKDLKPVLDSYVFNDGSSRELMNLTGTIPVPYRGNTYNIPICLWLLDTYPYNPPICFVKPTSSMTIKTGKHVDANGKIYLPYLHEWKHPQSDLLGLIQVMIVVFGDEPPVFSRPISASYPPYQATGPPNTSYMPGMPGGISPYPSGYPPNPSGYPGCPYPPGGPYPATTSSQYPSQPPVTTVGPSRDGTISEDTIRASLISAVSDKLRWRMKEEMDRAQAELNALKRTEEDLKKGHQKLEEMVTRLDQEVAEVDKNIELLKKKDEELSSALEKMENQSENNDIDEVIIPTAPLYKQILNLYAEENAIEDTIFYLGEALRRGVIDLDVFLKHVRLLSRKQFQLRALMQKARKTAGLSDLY
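Fluorescence polarization binding of Tsg101 binding domain (10 uM final) to FITC-labeled PTAP peptide (50 nM final) in HEPES pH 7.5 buffer with NaCl, Tween 20, EDTA, TCEP. Compounds added before peptide; binding 20 min at RT.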
TDP43 rescue: inhibitors of TDP-43 toxicity in yeast. Potency, µM (titrated, usually from 46.1 µM), without a hit: top-dose growth rescue (activation), hits mostly activators. 410,000 compounds, 1.8% hits. TDP-43 expressing yeast growth rescue, BacTiter-Glo, 24 h; note: % of control where 0% means no effect; nearly all actives have a fitted effect of over 50% in size
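Yeast expressing TDP-43 (pregrown in raffinose, seeded at OD600=0.02 in galactose medium) exposed to compounds 24 hr at 30 deg C. Growth read by BacTiter-Glo luminescence; rescue of toxicity appears as increased signal.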
Abeta yeast res: restores growth of yeast expressing A-beta42 peptide | yeast expressing A-beta42, growth rescue, OD600, 48 h; response scale: 0% DMSO, 100% iron-clioquinol control | Potency, µM (top dose mostly 46.1 µM), most hits filed as activators | 410,000 compounds, 0.063% hits | AID 1347071; note: nearly all actives have a fitted effect of over 55% in size
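Yeast A-beta toxicity model in growth medium with pinned compounds, 48 h at 30 C; growth read as absorbance at 600 nm. Normalized to FeCl3/clioquinol equimolar mix (positive) and DMSO (negative).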
FUS suppressor: FUS proteinopathy suppression in yeast. S. cerevisiae FUS-expressing, growth rescue, OD600, 24 h. Potency, µM (top dose mostly 76.6 µM), most hits filed as activators. 390,000 compounds, 0.24% hits. AID 1347120;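 note: plate controls were DMSO vehicle for no effect and reference control for full effect; nearly all actives have a fitted effect of over 55% in size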
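Yeast expressing FUS under galactose induction, OD 0.005 in 2% galactose medium; compounds in a dilution series, 24 h at 30C. Growth rescue by absorbance at 600 nm; CP55940 positive control, DMSO negative.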
Numbers without * were called inactive; i = inactive; ? = inconclusive; . = not tested or not shown; [ ] = dose if it differs, or a comment. Unless noted, calls come from the whole dose curve; as a rule, active = well fitted curve in the direction sought with a large enough effect; inconclusive = small, poorly fitted or top-dose-only effect, or another doubt; inactive = no such curve, though single readings can be large; an effect the other way counts as inactive or inconclusive. Potency is the fitted concentration of half-maximal effect.

SMILES | aSyn yeast inh | PTAP TSG101 blk | TDP43 rescue | Abeta yeast res | FUS suppressor
O=c1c2ccccc2n(Cc2ccco2)n1[C@@H](Cc1ccccc1)Cn1cc(-c2ccc(-c3ccccc3)cc2)nn1 | . | . | . | . | 18µM*
CSc1ccc(CNC(=O)Cn2c(-c3cccs3)cc3cc(F)ccc32)cc1 | . | . | 10% | i | i
COc1cc(SC)ccc1C(=O)N1CCN(c2ccccc2F)CC1 | 1% | -4% | 11µM* | i | i
O=C(CSc1nccn1Cc1ccccc1)NCc1ccc(F)cc1 | 8% | . | 4% | i | i
Nc1c(-c2ccccc2)cnn1-c1cccc([N+](=O)[O-])c1 | 2% | -6% | 20µM* | i | i
COc1ccccc1NC(=O)Nc1nc(CC(=O)N2CCN(c3ccccc3F)CC2)cs1 | 0% | -5% | 0% | i | 28µM*
CC1(C)Cc2ccccc2-c2nc3ccccc3c(=O)n21 | 2% | -3% | 13µM* | i | i
CN1/C(=C\C(=O)c2cccnc2)C(C)(C)c2ccccc21 | 12% | -4% | 3% | i | i
CCOC(=O)N1CCN(C(=O)c2cc(COc3cccc(C(F)(F)F)c3)on2)CC1 | 5% | -3% | 10µM* | i | .
COc1ccc(OC)c(NC(=O)CSc2cn(CC(=O)N3CCCCCC3)c3ccccc23)c1 | . | . | 27% | i | ?
CC(CNC(=O)C1CCN(C(=O)N2CCOc3ccc(Cl)cc32)CC1)c1ccccc1 (configuration not stated) | . | . | 17% | i | i
O=C(O)c1ccc(N/N=C/c2ccc(-c3ccccc3)cc2)cc1 | 1% | -1% | 5.6µM* | i | i
CC1(C(=O)NC2CCCC2)CCN1C(=O)Cc1ccc(-c2ccccc2)cc1 (configuration not stated) | ? | . | ? | i | i
C[C@@H]1CN([C@H](C)CO)C(=O)CCCn2cc(nn2)CO[C@H]1CN(C)S(=O)(=O)c1ccc2ccccc2c1 | 1% | . | 27% | i | i
CC1(c2nnnn2Cc2ccccc2)CCC(=O)N1CC1CCCCC1 (configuration not stated) | -1% | . | 21% | i | i
CC(=O)Oc1ccccc1Cn1c(C)c(C(=O)N(C)Cc2ccc(F)cc2)sc1=O | 4% | . | 24% | i | i
Cc1ccc(/C=C/C(=O)c2ccccc2O)cc1 | 0% | -3% | 7% | i | i
COc1ccc(CN(C(=O)c2ccc(-c3ccccc3)[nH]2)C(C(=O)NCC2CCCO2)c2ccc(C)o2)cc1 (configuration not stated) | 27% | 2% | 11µM* | i | .
CC1(C(=O)NS(=O)(=O)c2cccc(Cl)c2)CCN1C(=O)c1ccccc1CCc1ccccc1 (configuration not stated) | -43% | . | -3% | i | i
O=C(NCC1CCCO1)c1ccc(COc2ccccc2Br)cc1 (configuration not stated) | -9% | -2% | 13µM* | i | i
O=C(CCS(=O)(=O)c1nc(-c2ccc3c(c2)OCO3)cc(C(F)(F)F)n1)Nc1ccc(Br)cc1 | . | . | ? | i | i
Cc1nc(=S)c2ccccc2[nH]1 | -1% | -6% | 14% | i | i
NC(=O)[C@H](Cc1cc2ccccc2s1)NC(=O)[C@@H]1CC2(CC(c3cccc(NC(=O)[C@@H]4CCC(=O)N4)c3)=NO2)CN1C(=O)c1ccccc1 (some centres not stated) | 3% | -5% | -7% | i | 35µM*
CCCCn1c(-c2cccs2)nc2nc3ccccc3nc21 | 5% | -8% | 13µM* | i | i
Cc1cc(C)cc(NC(=S)NCc2ccc3[nH]c4c(c3c2)CCCC4)c1 | 5% | -4% | 20% | ? | ?
SMILES | aSyn yeast inh | PTAP TSG101 blk | TDP43 rescue | Abeta yeast res | FUS suppressor
COc1ccc(C(=O)NCCc2sc(-c3ccc(Cl)cc3)nc2C)c(OC)c1 | . | . | ? | i | i
CCOC(=O)c1cnc(-n2cc(C)cn2)nc1Nc1ccccc1OCC | -15% | 0% | 20µM* | i | i
COc1cc2c(oc(=O)c3cc(C)cc(OC)c32)c2c(C3OC(C)C(O)C(C)(O)C3O)ccc(O)c12 (configuration not stated) | 6.3µM* | -5% | ? | i | .
S=C(Nc1nc2c(s1)CCCC2)NC1CC1 | 2% | 0% | 26% | 8.9µM* | i
CSc1ccc(S(=O)(=O)Nc2ccc(F)cc2)cc1 | 16% | -7% | 13µM* | i | i
O=C1C=C(c2cc3ccccc3s2)C[C@@H](c2ccc(F)cc2)C1 | 1% | 0% | 18µM* | i | i
CCn1c2ccccc2c2cc(/C=N/NC(=O)c3ccccc3)ccc21 | 5% | 4% | 11µM* | i | ?
CS(=O)(=O)c1ccc2nc(NC(=O)c3ccc(Cl)cc3)sc2c1 | 4% | 0% | . | i | i
O=C(Nc1ccccc1)c1cc(C2CCCCN2C(=O)CCCc2ccccc2)on1 (configuration not stated) | 13% | . | 0% | i | ?
CCc1ccc(C(C)NC(=O)c2cc(C)oc2C)cc1 (configuration not stated) | 15% | -6% | 13µM* | i | i
CC(=O)Nc1sc2c(c1-c1nc(-c3ccccc3)cs1)CCN(C(C)C)C2 | . | . | . | . | i
N#Cc1ccncc1Sc1ccc(Cl)cc1 | 22% | -7% | 18µM* | i | i
Nn1cnc2scc(-c3ccc(Cl)cc3)c2c1=O | 3% | -7% | ? | i | i
O=C(C[n+]1ccccc1Cl)c1ccc(I)cc1 | 14% | . | . | . | .
CC12CCC3C(=CCc4cc(O)ccc43)C1CC(=NO)C2O (configuration not stated) | 6% | -2% | 19% | i | .
CCc1cccc(CC)c1NC(=O)c1cccc(NC(=O)c2ccccc2)c1 | -8% | -10% | 21% | i | i
COc1cccc(CN(C)C(=S)Nc2cccc(C)c2)c1 | -6% | -5% | 11µM* | i | i
CC1(C)Cc2c(C#N)c(N3CCN(C(=O)c4ccccc4Cl)CC3)nc(-c3ccco3)c2CS1 | 6% | 2% | 22% | i | 11µM*
Cc1nc(N2CCCCC2)c2c(-c3cccs3)csc2n1 | -17% | 0% | 16µM* | i | i
O=C(NN=C1c2ccccc2-c2ccccc21)c1ccccc1 | -4% | -6% | 17% | i | i
COc1cc(C(=O)NCc2nc3cccnc3n2Cc2ccc(C)cc2)cc(OC)c1OC | . | . | 8% | i | i
COc1ccc(C(=O)/C=C/Nc2cc(C)on2)c(OC)c1 | 13µM* | -6% | ? | i | i
O=S(=O)(c1ccccc1Cl)N1CCCC1c1nc(-c2ccccc2Cl)no1 (configuration not stated) | 16% | -8% | 14µM* | i | i
O=C(Nc1ccc(F)cc1F)N1CCc2c(sc3c2CCCC3)C1c1ccc(F)cc1 (configuration not stated) | . | . | 1% | i | i
CCOC(=O)c1c(S(=O)(=O)N2CCC(C(=O)N3CCN(c4ccc(F)cc4)CC3)CC2)c(C)n(C)c1C | . | . | 16% | i | i
CC(NC(=O)c1nn(C)c2c1CSc1ccccc1-2)c1ccccc1 (configuration not stated) | . | . | 18µM* | i | ?
O=C(NC1CCCN(c2ccc(C(F)(F)F)cn2)C1)c1ccncc1 (configuration not stated) | ? | 0% | ? | i | i
